Source: the supplement of paper PMC9262897, “Low-cost anti-mycobacterial drug discovery using engineered E. coli” (Nature Communications, 2022)
Counter-ions that a name gives are not always drawn. ± gives the standard deviation of the averaged measurements.

Experiments:
Test in all cases: growth (OD600 after 10 h); higher = more growth (less inhibition)
[1] = tested on: E. coli TESEC Alr+ wild-type control; details: compound 0.1 mM; raw OD600 reference: median of DMSO wells 0.241, cell-free background 0.041
Description: (§1)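 TESEC Mtb Alr E. coli, or the Alr+ wild-type control, in 384-well plates with Prestwick library compounds at 0.1 mM and 1% DMSO, across arabinose induction levels of 1E3 to 1E7 nM. Growth is read as OD600 after 10 h at 37 °C in triplicate biological replicates.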

E. coli TESEC Mtb Alr [2] = details: compound 0.1 mM
Description: as §1

E. coli TESEC Mtb Asd = details: compound 0.1 mM
Description: (§2)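 TESEC E. coli strains in which the native enzyme is deleted and replaced by arabinose-inducible Mtb Asd, DapB, CysH or TrpD, each grown in its selective medium. Strains were screened against the Prestwick library at 0.1 mM and 1% DMSO in 384-well format at low and high arabinose induction. Growth is read as OD600 after 10 h in triplicate.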

E. coli TESEC Mtb DapB = details: compound 0.1 mM
Description: as §2

[3] = tested on: E. coli TESEC Alr+ wild-type control; details: compound 0.1 mM; raw OD600 reference: median of DMSO wells 0.49, cell-free background 0.052
Description: (§3)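 TESEC Mtb Alr E. coli (ΔaraC ΔtolC ΔentC Δalr ΔdadX, arabinose-inducible Mtb Alr) or the Alr+ wild-type control strain, grown in defined M9-fructose medium without D-alanine in 96-well plates with Prestwick library compounds at 0.1 mM and 1% DMSO. Low Alr induction is 0.1 µM arabinose and high induction is 10 mM arabinose.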

E. coli TESEC Mtb Alr [4] = details: compound 0.1 mM; remark: listed apart in the source
Description: as §3

[5] = arabinose 1000 nM, raw OD600 reference: median of DMSO wells 0.294, cell-free background 0.041
[6] = arabinose 10000 nM, raw OD600 reference: median of DMSO wells 0.264, cell-free background 0.041
[7] = arabinose 100000 nM, raw OD600 reference: median of DMSO wells 0.201, cell-free background 0.041
[8] = arabinose 1000000 nM, raw OD600 reference: median of DMSO wells 0.193, cell-free background 0.041
[9] = arabinose 10000000 nM, raw OD600 reference: median of DMSO wells 0.146, cell-free background 0.041
[10] = arabinose induction (level): High, raw OD600 reference: median of DMSO wells 0.331, cell-free background 0.041
[11] = arabinose induction (level): Low, raw OD600 reference: median of DMSO wells 0.417, cell-free background 0.041
[12] = arabinose induction (level): High, raw OD600 reference: median of DMSO wells […], cell-free background 0.041
[13] = arabinose induction (level): Low, raw OD600 reference: median of DMSO wells 0.227, cell-free background 0.041
[14] = arabinose 100 nM, raw OD600 reference: median of DMSO wells 0.413, cell-free background 0.052
[15] = arabinose 10000000 nM, raw OD600 reference: median of DMSO wells […], cell-free background 0.052

SMILES	growth [1]	growth (E. coli TESEC Mtb Alr [2]; [5])	growth (E. coli TESEC Mtb Alr [2]; [6])	growth (E. coli TESEC Mtb Alr [2]; [7])	growth (E. coli TESEC Mtb Alr [2]; [8])	growth (E. coli TESEC Mtb Alr [2]; [9])	growth (E. coli TESEC Mtb Asd; [10])	growth (E. coli TESEC Mtb Asd; [11])	growth (E. coli TESEC Mtb DapB; [12])	growth (E. coli TESEC Mtb DapB; [13])	growth [3]	growth (E. coli TESEC Mtb Alr [4]; [14])	growth (E. coli TESEC Mtb Alr [4]; [15])
CCCc1nn(C)c2c(=O)[nH]c(-c3cc(S(=O)(=O)N4CCN(C)CC4)ccc3OCC)nc12 [Sildenafil]	0.201 ± 0.016	0.235 ± 0.01	0.275 ± 0.014	0.186 ± 0.016	0.1606 ± 0.00076	0.1693 ± 0.0008	0.233 ± 0.013	0.399 ± 0.035	0.199 ± 0.01	0.27 ± 0.045	0.456 ± 0.045	0.406 ± 0.0068	0.2931 ± 0.0018
C[C@H]1NC(=O)NC1=O [Methylhydantoin-5-(D)]	0.257 ± 0.0085	0.323 ± 0.014	0.268 ± 0.005	0.2 ± 0.019	0.186 ± 0.0032	0.156 ± 0.0032	0.46 ± 0.085	0.467 ± 0.0073	0.202 ± 0.012	0.244 ± 0.012	0.607 ± 0.018	0.405 ± 0.015	0.321 ± 0.015
Cc1onc(-c2ccccc2Cl)c1C(=O)N[C@@H]1C(=O)N2[C@@H]1SC(C)(C)[C@@H]2C(=O)O [Cloxacillin sodium salt]	0.2567 ± 0.0017	0.288 ± 0.018	0.267 ± 0.005	0.217 ± 0.025	0.183 ± 0.0023	0.144 ± 0.0071	0.32 ± 0.051	0.41 ± 0.046	0.162 ± 0.01	0.208 ± 0.015	0.514 ± 0.11	0.417 ± 0.0066	0.344 ± 0.014
CC(C)(Oc1ccc(C2CC2(Cl)Cl)cc1)C(=O)O (stereo unspecified) [Ciprofibrate]	0.205 ± 0.046	0.263 ± 0.0056	0.273 ± 0.0078	0.154 ± 0.004	0.187 ± 0.016	0.123 ± 0.0026	0.26 ± 0.032	0.303 ± 0.051	0.203 ± 0.018	0.207 ± 0.012	0.515 ± 0.079	0.43 ± 0.0055	0.312 ± 0.016
CCC1(C)CC(=O)NC1=O (stereo unspecified) [Ethosuximide]	0.2481 ± 0.002	0.287 ± 0.014	0.267 ± 0.0062	0.219 ± 0.016	0.1876 ± 0.0001	0.141 ± 0.003	0.38 ± 0.03	0.417 ± 0.026	0.1866 ± 0.0016	0.245 ± 0.052	0.436 ± 0.043	0.4152 ± 0.0041	0.368 ± 0.019
CC(=O)OC(C)C[N+](C)(C)C (stereo unspecified) [Methacholine chloride]	0.238 ± 0.0071	0.282 ± 0.0064	0.269 ± 0.0094	0.171 ± 0.011	0.187 ± 0.0089	0.134 ± 0.0072	0.361 ± 0.092	0.428 ± 0.025	0.2263 ± 0.0013	0.243 ± 0.023	0.466 ± 0.066	0.413 ± 0.021	0.361 ± 0.015
NS(=O)(=O)c1cc2c(cc1Cl)N=CNS2(=O)=O [Chlorothiazide]	0.254 ± 0.0047	0.29 ± 0.0056	0.268 ± 0.0056	0.212 ± 0.021	0.183 ± 0.0053	0.1414 ± 0.00081	0.433 ± 0.014	0.447 ± 0.045	0.193 ± 0.006	0.239 ± 0.024	0.494 ± 0.032	0.403 ± 0.014	0.354 ± 0.0098
